Source: PubChem BioAssay AID1868 (National Center for Advancing Translational Sciences (NCATS), 2009)
Among all 270,000 compounds or so, about 20 (0.007%) were called active. Calls come from the whole dose curve; as a rule, active = well fitted inhibition curve with a large enough effect; inconclusive = small, poorly fitted or top-dose-only effect, or effect the other way; inactive = flat fitted curve, though single readings scatter. A selection follows.

target: Galactokinase (Homo sapiens) (UniProt P51570); experiment: qHTS Assay for Inhibitors of Human Galactokinase (GALK); conditions: Purified GALK, Kinase-Glo residual ATP luminescence; series mostly up to 57.5 µM; activity change, negative = inhibition: at the top concentration
From the text: NIH Molecular Libraries Probe Production Centers Network [MLPCN] NIH Chemical Genomics Center [NCGC] MLPCN Grant: R03 MH085689-01 Assay Submitter (PI): Kent Lai (University of Utah School of Medicine, 50 N Mario Capecchi Drive, Salt Lake City, UT 84132) NCGC Assay Overview: Inherited deficiency of galactose-1-phosphate uridyltransferase (GALT) can result in a potentially lethal disorder called Classic Galactosemia (OMIM 230400). Several lines of evidence indicate that an elevated level of galactose-1-phosphate (gal-1-p), the product of galactokinase (GALK), is a major, if not sole, pathogenic mechanism in patients with classic galactosemia. Therefore, finding inhibitors of GALK is a potential novel therapy for this inherent metabolic disease and is the long term goal of this project. GALK (provided by the assay submitter) was assayed using ATP and D-(+)-Galactose (Sigma-Aldrich cat# G0750) as substrates. Promega Kinase-Glo Plus (cat# V3774) technology was used to detect the residual ATP following kinetic reaction. Briefly, the Kinase-Glo Plus contains Ultra-Glo [2] luciferase and D-luciferin which generates a bioluminescence signal from the remaining ATP.
NCGC Assay Protocol Summary: Three uL/well of ATP-buffer solution (35 uM ATP, 20mM HEPES pH8.0, 5 mM MgCl2, 60 mM NaCl, 1 mM DTT, 0.01% BSA final concentration) was dispensed into 1536-well, assay plates (Greiner, solid white medium-binding plates) with Aurora Discovery BioRAPTR Flying Reagent Dispenser (FRD; Beckton-Dickenson). Compound solution (23 nL) was transferred to the assay plate using the Kalypsys 1536-pin tool. One uL/well GALK-galactose solution (5 nM GALK, 100 uM galactose, 20 mM HEPES pH8.0, 5 mM MgCl2, 60 mM NaCl, 1 mM DTT, 0.01% BSA final concentration) was then added using the FRD yielding a total kinase reaction volume of 4 uL/ well. After 1 hour of room temperature incubation, 4 uL Kinase-Glo Plus reagent was added for a final assay volume of 8 uL/ well. Luminescence was detected with the ViewLux plate reader (Perkin Elmer, Waltham, MA) after 10 min incubation using a 1 sec exposure time and 2x binning.
% is set by controls: 0 for no effect and ±100 for the full control effect.

Sequence of Galactokinase (Homo sapiens) (P51570 whole entry, looked up): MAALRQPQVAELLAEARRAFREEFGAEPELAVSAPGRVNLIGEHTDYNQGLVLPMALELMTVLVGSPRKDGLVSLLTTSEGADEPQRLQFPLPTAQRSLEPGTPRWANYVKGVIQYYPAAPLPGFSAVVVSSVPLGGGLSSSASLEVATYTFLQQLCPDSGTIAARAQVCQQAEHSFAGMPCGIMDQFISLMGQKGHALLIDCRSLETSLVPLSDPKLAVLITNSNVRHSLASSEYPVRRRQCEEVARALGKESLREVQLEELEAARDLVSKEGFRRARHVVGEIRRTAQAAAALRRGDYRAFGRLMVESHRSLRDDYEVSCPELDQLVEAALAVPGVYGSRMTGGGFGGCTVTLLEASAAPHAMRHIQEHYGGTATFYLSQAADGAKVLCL

Activity change, negative = inhibition, inactive:
COc1cccc(NC(=O)C(=O)c2cn(CC(=O)N3CCOCC3)c3ccccc23)c1 0.368%
CCOC(=O)C1CCCN(CCSc2ccc(C)cc2)C1 (stereo unspecified) -3.07%
O=C(Nc1ccc(S(=O)(=O)NCC2CCCO2)cc1)c1ccc(F)cc1 (stereo unspecified) -2.11%
Cc1ccccc1NC(=S)NC(=O)Cc1ccc(Cl)cc1 7.47%
COCCN1CCN(C(=O)c2cc(COc3ccc(F)cc3Cl)on2)CC1 5.12%
COc1ccc(N(C(=O)c2snc(C(N)=O)c2N)C(C(=O)NC2CCCC2)c2ccc(C)o2)c(OC)c1 (stereo unspecified) -1.02%
O=C(CCl)NNc1nc(-c2ccccc2)c2cc(Cl)ccc2n1 0.907%
CCOC(=O)Nc1ccc2c(c1)N(C(=O)CCCl)c1ccccc1[S@]2=O -2.31%
NC(=O)CSc1nnc(NC(=O)c2ccc(Br)o2)s1 3.28%
CN(C(=O)CCN1C(=O)/C(=C/c2ccccc2F)SC1=S)C1CCS(=O)(=O)C1 (stereo unspecified) 7.27%
O=C(CC(n1cncn1)C(Cl)(Cl)Cl)c1ccc([N+](=O)[O-])cc1 (stereo unspecified) 1.45%
Cc1ccc(NC(=O)CSc2cccc3cccnc23)c(C)c1 -1.71%
Cc1ccc(/C=N/NC(=O)c2cc3ccccc3cc2O)o1 0.24%
COc1ccc(OCc2cc(C(=O)N3CCCC3)no2)c2ccccc12 -7.05%
COc1ccccc1C(=O)NC(=S)Nc1ccccc1N1CCCCC1 -4.03%
COc1ccc([N+](=O)[O-])cc1N(CC(=O)Nc1ccccc1C(=O)N1CCOCC1)S(C)(=O)=O 2.62%
COc1cccc(C(=O)N/N=C(\C)c2cccc(NC(=O)c3ccc(F)cc3)c2)c1OC -11.7%
Oc1ccccc1-c1cc(-c2ccc(Cl)cc2)n[nH]1 -6.23%
CCSc1nc2sc3c(c2c(=O)n1-c1ccc(C)cc1)CCN(C)C3 -3.96%
COc1ccc(NCCc2ccccn2)cc1 -1.27%
Cc1ccc(NS(=O)(=O)c2ccc3c(c2)oc(=O)n3C)c(C)c1 2.68%
O=C(Nc1cccc(Cl)c1Cl)c1ccccc1NC(=O)C1CC=CCC1C(=O)O (stereo unspecified) -4.93%
S=C(Nc1ccc(Cl)cc1Cl)N1CCCC1 0.847%
O=C(Nc1ccnn1C1CCN(Cc2cccc(OCCO)c2)CC1)C1CCCC1 3.25%
CC(C)(C)c1ccc(Cn2nnc3c(=O)[nH]c(C4CCCN(C(=O)c5ccco5)C4)nc32)cc1 (stereo unspecified) -1.13%
CCc1ccccc1OCC(=O)Nc1ccc2c(c1)OCCO2 13.3%
O=[N+]([O-])c1ccc2c(c1)Nc1nc3ccccc3nc1N2 6.04%
CC1CN(C(=O)CCC(=O)NCCCN2CCC(Cc3ccccc3)CC2)c2cc(Cl)ccc2O1 (stereo unspecified) -0.958%
Cc1ccc(CSc2nsc(C)c2C#N)cc1 -1.65%
CC(=O)c1ccc(NC(=O)c2sc3nc4n(c(=O)c3c2C)CCCCC4)cc1 3.59%
CC(C)=CCN1CCN(CCCc2ccccc2)CC1CCO (stereo unspecified) 3.23%
O=C(Nc1ccc(C2CC2(Cl)Cl)cc1)c1cccc([N+](=O)[O-])c1 (stereo unspecified) 0.976%
COc1ccccc1/C=C/C(=O)NC(=S)N1CCOCC1 -1.25%
COC(=O)c1ccc(COc2ccc(/C=C/C(=O)c3ccc(OC)c(CSCC(=O)O)c3)cc2OC)cc1 -6.55%
COc1ccc(NC(=O)CCCC2CCCCC2)c(OC)c1 -2.48%
O=c1c2ccccc2ncn1CCCCOc1ccccc1F 1.26%
Brc1ccccc1/C=N/Nc1nc2ccccc2o1 -2.18%
COc1ccc(OC)c(NC(=O)Cc2cccs2)c1 -3.6%
CC(CN1CCOCC1)OC(=O)c1ccc(C(C)(C)C)cc1 (stereo unspecified) 5.88%
O=C(CNC(=O)c1ccc(F)cc1)c1ccccc1 7.94%
CCOC(=O)C(Cc1ccc(N)cc1)N1C(=O)c2ccccc2C1=O (stereo unspecified) -2.49%
COc1ccccc1N1CCN(/N=C/c2ccc(O)cc2O)CC1 0.0195%
CC(=O)N[C@@H](C)C(=O)N1CCC(n2nccc2NC(=O)CCCc2ccccc2)CC1 -8.5%
COc1ccc(C(=O)NCCSc2ccccc2C)cc1 2.87%
CCOCc1nnc(NC(=O)CCS(=O)(=O)Cc2ccccc2)s1 17.2%
CCC(=O)Nc1ccc(-c2ccc(N3CCCCC3)nn2)cc1 6.79%
COc1ccc(-c2csc3ncnc(N4CCN(S(=O)(=O)c5ccccc5C#N)CC4)c23)cc1 -1.81%
CC(=O)Nc1ccc(S(=O)(=O)Nc2cc(C)cn(Cc3ccc(C)cc3)c2=O)cc1 -2.01%
COc1ccc(CN2CCCC(N3CCc4ccccc4C3)C2)c(O)c1 (stereo unspecified) 3.61%
CC1CCN(S(=O)(=O)c2ccc3c(c2)n(C)c(=O)n3C)CC1 1.48%
Cc1ccccc1Nc1nc(-c2cccnc2)cs1 4.19%
CC1=NN(C(N)=S)C(=O)C1N=Nc1cc(Cl)ccc1Cl (stereo unspecified) -1.93%
CC(C)(C)c1ccc(SCCc2ccncc2)cc1 2.38%
O=C(/C=C/c1ccc([N+](=O)[O-])o1)NNC(=O)c1ccc(F)cc1 4.88%
CC(C)(C)C(=O)NC1CC2CCCC(C1)N2C(=O)Nc1ccccc1F (stereo unspecified) -7.57%
Cc1cc(C)c2nc(N(CCN(C)C)C(=O)/C=C/c3cccs3)sc2c1 0.912%
COc1ccc(C(=O)O/N=C(\N)c2ccccn2)cc1[N+](=O)[O-] 4.35%
CS(=O)(=O)N1CCN(C(=O)CSc2ccccc2)CC1 1.25%
CCC(C)c1ccc(NC(=S)N2CCCC2)cc1 (stereo unspecified) -5.24%
O=C(CN1CCN(c2cccc(Cl)c2)CC1)Nc1ccc(S(=O)(=O)N2CCOCC2)cc1 6.53%
CCc1ccccc1NC(=O)c1ccc2snnc2c1 3.35%
CN(c1ccc(O)cc1)c1nc(-c2cccnc2)cs1 4.72%
Cc1ccc(C(=O)Nc2nnc(C3=COCCO3)o2)cc1C 1.42%
CCN1CCN(c2sc(S(C)(=O)=O)nc2S(=O)(=O)c2ccc(Cl)cc2)CC1 -4.5%
Cc1cccc(Nc2nc(-c3ccccc3)cs2)n1 -8.33%
COc1ccc(/C=C(\C#N)c2c[nH]c3ccccc23)cc1 -9.3%
COc1ccc(CCc2nc(-c3cccs3)no2)cc1 8.36%
O=C(Nc1ncc([N+](=O)[O-])s1)C1COc2ccccc2O1 (stereo unspecified) -1.73%
COCCN1C(=O)N(c2ccc(Cl)cc2)C(=O)C1CC(=O)Nc1cc(OC)cc(OC)c1 (stereo unspecified) -3.36%
Cc1c(C)n(Cc2ccc(Cl)cc2)c2ccc(C(=O)NCCCN3CCOCC3)cc12 0.0996%
Cc1cccc2sc(N(CCCN(C)C)C(=O)CCS(=O)(=O)c3ccccc3)nc12 -3.45%
